High-throughput results: PubChem, Broad Institute
An excerpt weighted towards active compounds, which were near 2.6% of everything screened.
p53 PUMA act – re-activators of the mutant p53 pathway; SW480 PUMA-promoter luciferase, p53 mutant reactivation; activation, % at 9.98 µM; 1.5% of 28,000 active; in the data active means activation above about 52%
NFkB binder – binds human NF-kappa-B p105 on microarray; P19838; Small molecule microarray, anti-His fluorescence binding; calls only; 1.3% of 17,000 active;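 active means spot fluorescence over background significantly raised, with a chance value under 7% in all four replicate spots of the compound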;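 further: probe protein is his-tagged human p50 processed subunit at 1 µg/ml; raw spot fluorescence signals with no normalization applied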
Myc binder – c-Myc (human) binding. P01106. 1.5% of 17,000 active. AID 624141. small molecule microarray, His-c-Myc binding, anti-His fluorescence. calls only;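 active means spot fluorescence over background with P-value below 7% in all four replicate spots, showing protein binding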;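 further: score is binary with 100 for all four spots passing and 0 otherwise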
p53 mut binder – binds human mutant p53 on microarray; small molecule microarray binding, anti-GST fluorescence; calls only; 0.4% of 17,000 active;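 active means compounds whose four printed spots each glow above background more than chance allows, each with a p-value under 7%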
STAT3 binder – binders of human STAT3; P40763; Small molecule microarray, His-STAT3 binding, anti-His fluorescence; calls only; 0.2% of 17,000 active;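 active means compounds whose four printed spots each show fluorescence over background unusually high for their array block, chance value under 7%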
Starred values were filed as active, the others as inactive; i = inactive; nt = no result shown; + = active, no number.

SMILES | p53 PUMA act | NFkB binder | Myc binder | p53 mut binder | STAT3 binder
NCC(=O)Nc1ccc(Br)cc1C(=O)c1ccccc1 | 112.6* | i | i | i | i
CC(C)[C@H]1C(=O)N2CCC[C@H]2[C@]2(O)O[C@](NC(=O)[C@@H]3C=C4c5cccc6[nH]cc(c56)C[C@H]4N(C)C3)(C(C)C)C(=O)N12 | 6.6 | i | i | i | i
CN1CC(C(=O)N[C@]2(C)O[C@@]3(O)[C@@H]4CCCN4C(=O)[C@H](Cc4ccccc4)N3C2=O)C=C2c3cccc4[nH]cc(c34)C[C@H]21 (stereo partly specified) | 0.5 | + | + | i | i
CCn1cnc2c(Nc3cccc(Cl)c3)nc(N[C@@H]3CCCC[C@@H]3N)nc21 | -62.7 | i | + | i | i
Oc1cc2c(cc1O)C1c3ccccc3CNC1CC2 (stereo unspecified) | -2.9 | i | i | i | i
Oc1ccc2c3c1OC1c4[nH]c5c(c4CC4(O)C(C2)N(CC2CC2)CCC314)CC1(O)C2Cc3ccc(O)c4c3C1(CCN2CC1CC1)C5O4 (stereo unspecified) | -1.0 | i | i | i | i
CCc1ccc(NC2=NCCS2)cc1 | 61.2* | nt | nt | nt | nt
CCCCC/C=C/C/C=C/C/C=C/C/C=C/CCCC(=O)Nc1ccc(O)cc1 | -20.5 | i | i | i | i
